Bioassay records as filed in PubChem BioAssay.
AmpC no deterg: qHTS Inhibitors of AmpC Beta-Lactamase (assay without detergent). P00811. AmpC nitrocefin hydrolysis, absorbance 480 nm, 0.0001% Triton. Potency, µM (highest dose often 57.1 µM), without a hit: at the top dose activity change, negative = inhibition, usual class: inhibitors. 330,000 compounds, 0.52% hits. AID 485341, 2010;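 note: plate controls were no compound for no effect and no enzyme for full effect; nearly all actives have a fitted effect of over 20% in size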
Target sequence (P00811 whole entry, looked up): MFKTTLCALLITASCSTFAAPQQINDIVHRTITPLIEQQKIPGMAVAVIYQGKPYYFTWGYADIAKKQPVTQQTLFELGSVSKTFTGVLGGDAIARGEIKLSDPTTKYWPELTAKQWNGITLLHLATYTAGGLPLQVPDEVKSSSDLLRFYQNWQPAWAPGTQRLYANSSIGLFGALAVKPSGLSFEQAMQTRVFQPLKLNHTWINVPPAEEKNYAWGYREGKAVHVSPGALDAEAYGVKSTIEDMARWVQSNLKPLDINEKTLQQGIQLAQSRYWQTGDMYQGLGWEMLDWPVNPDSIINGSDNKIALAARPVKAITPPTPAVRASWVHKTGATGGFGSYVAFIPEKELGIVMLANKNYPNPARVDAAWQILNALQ
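AmpC (5.3 nM in the dispensed reagent) in 20 mM phosphate pH 7.0 with 0.01% (detergent screen) or 0.0001% Triton X-100 was preincubated with compounds for 15 min at room temperature. Nitrocefin was then added from an 800 uM solution, and hydrolysis was followed at 480 nm.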
Sm TGR block: qHTS Assay for the Inhibitors of Schistosoma Mansoni Peroxiredoxins | Schistosoma mansoni thioredoxin glutathione reductase (TGR), Q962Y6 | purified TGR, DTNB reduction, TNB absorbance 405 nm | Potency, µM (titrated, usually from 114 µM), for the others: at the highest dose activity change, negative = inhibition, actives largely listed as inhibitors | 360,000 compounds, 3% hits | AID 485364, 2010; note: % is set by controls: 0 for no effect and ±100 for the full control effect; nearly all actives have a fitted effect of over 60% in size
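First, TGR (20 nM dispensed) and NADPH were mixed with compound. Second, a 15 min room-temperature incubation followed. Third, further NADPH and then DTNB were added to start the reaction. Finally, TNB absorbance was monitored kinetically.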
AmpC inh detg: qHTS Inhibitors of AmpC Beta-Lactamase (assay with detergent) | P00811 | AmpC hydrolysis of nitrocefin, absorbance 480 nm, 0.01% Triton | Potency, µM (series often up to 114 µM), without a hit: at the highest dose activity change, negative = inhibition, most hits filed as inhibitors | 370,000 compounds, 0.041% hits | AID 485294, 2010;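 note: 0% = no-compound wells and -100% = no-enzyme wells; nearly all actives have a fitted effect of over 25% in size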
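20 mM phosphate pH 7.0 + 0.01% (detergent screen) or 0.0001% Triton X-100; 5.3 nM AmpC reagent; cpd preinc 15 min RT; nitrocefin (800 uM stock) to start; A480 q20 s × 4 min; Activity was normalised to no-enzyme and no-compound control wells.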
TbPYK inhibitor: qHTS of Trypanosoma Brucei Inhibitors; pyruvate kinase (Trypanosoma brucei), Q57TT1; TbPYK enzyme, Kinase-Glo Plus ATP luminescence, 45 min; 410,000 compounds, 0.12% hits; AID 624173, 2012; Potency, µM (top dose mostly 76.8 µM), without a hit: top-dose activity, negative = inhibition, most hits filed as inhibitors; note: % is set by controls: 0 for no effect and ±100 for the full control effect; nearly all actives have a fitted effect of over 50% in size
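Luminescent Kinase-Glo Plus end-point after 45 min room-temperature reaction of T. brucei pyruvate kinase started with 130 uM ADP (final). Buffer TEA 50 mM pH 7.2 with KCl, MgCl2, BSA, Tween-20; titration-based qHTS with fitted concentration-effect curves.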
SARS PLpro yeast: qHTS of Yeast-based Assay for SARS-CoV PLP | S. cerevisiae expressing SARS-CoV PLpro, growth rescue | 330,000 compounds, 0.19% hits | Potency, µM (top dose mostly 32.9 µM), inactives show at the highest dose activity, positive = growth rescue, hits mostly activators; calls by dose curve; note: 0% is about no effect; nearly all actives have a fitted effect of over 55% in size
RE007 growth inh: qHTS Assay for Inhibitors of the HIV-1 protein Vpr; S. pombe RE007 Vpr strain, BacTiter-Glo ATP luminescence, 24 h; Potency, µM (series often up to 92.2 µM), without a hit: at the top dose activity change, negative = less growth, usual class: inhibitors; 360,000 compounds, 0.21% hits; active = well fitted falling curve with a large enough effect; inconclusive = small, poorly fitted or top-dose-only effect; inactive = no such curve, though single readings can be large or run the other way; note: % is set by controls: 0 for no effect and ±100 for the full control effect; nearly all actives have a fitted effect of over 50% in size
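Fission yeast RE007 carrying one integrated HIV-1 vpr copy, seeded at OD 0.01 in PMG+AL medium with 23 nL pinned compound. Grown 24 h at 30 degrees; viability read by BacTiter-Glo luminescence after 5 min.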
The depositor's hits bear a star; ? = inconclusive; . = not tested or not shown; [ ] = dose if it differs, or a comment. The list is not random: actives were taken first. Their share in the collection is about 3.3%. Unless noted, calls come from the whole dose curve; as a rule, active = well fitted curve in the direction sought with a large enough effect; inconclusive = small, poorly fitted or top-dose-only effect, or another doubt; inactive = no such curve, though single readings can be large; an effect the other way counts as inactive or inconclusive. Potency is the fitted concentration of half-maximal effect.

SMILES	AmpC no deterg	Sm TGR block	AmpC inh detg	TbPYK inhibitor	SARS PLpro yeast	RE007 growth inh
C(=N\n1cnnc1SCc1ccccc1)/c1ccco1	-16%	22µM*	?	7%	-4%	-13%
COc1cc2c(cc1OC)C1O[C@](c3ccsc3)(C2)OC2=C1C(=O)OC1(CCCCC1)C2	-6%[11.4 µM]	?	-7%[22.9 µM]	.	-4%[6.58 µM]	.
CCOc1ccc(-c2nnc3ccc(SCC(=O)NCc4ccco4)nn23)cc1	4%	15%	1%	-8%	-1%	4%
CCOc1cc(C=O)ccc1O	-17%	.	.	2%	1%	-16%
Cc1ccc(NC(=O)CSc2nc3c(c(=O)[nH]2)CCC3)cc1Cl	.	11%	-1%	3%	.	.
Cc1[nH][nH]c(=O)c1C(c1ccc(-c2ccccc2C(=O)O)o1)c1c(C)[nH][nH]c1=O	-22%	?	-1%	-12%	1%	-20%
N#Cc1ccc2c(c1)C[C@]1(CCCCN3C(=O)c4ccccc4C3=O)Oc3c(c(=O)oc4ccc(F)cc34)C2O1	-23%[11.4 µM]	3%[22.9 µM]	1%[22.9 µM]	.	-13%[6.58 µM]	.
Cc1ccc(Nc2sc(C(=O)c3ccccc3)c(N)c2C(=O)NC(C)C)cc1	.	32µM*	8%	-23%	.	.
CC(=O)[C@@H]1[C@@H]2C(=O)N(Cc3ccccc3)C(=O)[C@@H]2C2c3ccccc3C=CN21 (stereo not given in full)	-16%	45µM*	-1%	-2%	-4%	14%
CN(Cc1ccc(F)cc1)S(=O)(=O)c1nnc(NC(=O)c2ccccc2Cl)s1	.	1%	11%	-12%[15.4 µM]	.	.
Cc1c(-c2nnc(SCC(=O)Nc3ccccc3F)o2)nnn1-c1ccc(F)cc1	.	-22%	6%	-18%	.	.
CCOc1ccc(Nc2oc(-c3ccco3)nc2C#N)cc1	-28%	-2%	-12%	9%	-10%	8%
Cc1c(-c2ccc(F)cc2)nc(N)c(C#N)c1-c1cccs1	-31%	-2%	?	5%	9%	-2%
O=C1C(=O)N(C2CCS(=O)(=O)C2)C(c2cccc(O)c2)/C1=C(/O)c1ccc(Cl)cc1 (stereo not given)	-14%	56µM*	1%	-1%	0%	4%
O=C(/C=C/c1cccc(Cl)c1)c1ccc([N+](=O)[O-])o1	-29%	0.71µM*	?	-12%	5%	11µM*
CCOC(=O)c1c(/N=C/c2ccc(O)cc2O)sc2c1CCC2	10µM*	-22%	-8%	.	-8%	.
Cc1ccc(-c2nc3c(C)cccn3c2Nc2ccccc2C)s1	.	8.9µM*	12%	-3%	.	.
COc1ccc(C(=O)NNC(=O)C2CCCN(C3CC(=O)N(c4ccccc4)C3=O)C2)cc1 (stereo not given)	-5%	45µM*	1%	6%	-1%	?
CC(C)[C@H](NC(=O)OC(C)(C)C)c1nnc(S(=O)(=O)Cc2c(F)cccc2Cl)o1	2.5µM*	1µM*	2µM*	-8%	-12%	-16%
CC(C)N1CCC(N2CCN(Cc3ccc(-c4ccccc4Cl)o3)CC2CCO)CC1 (stereo not given)	41%	8%	2%	-2%	0%	1%
Cc1cccc(-n2c(O)c(C)c(=O)[nH]c2=S)c1	1%	40µM*	3%	-15%	1%	-19%
O=C(CSc1ccc(Cl)cc1)c1ccco1	-31%	5.6µM*	-5%	-30%	-7%	-25%
CCn1ccc2cc(S(=O)(=O)N3CCC(C(=O)NCc4ccc(F)cc4)CC3)ccc21	.	4%	7%	2%	.	.
COc1ccc(C)cc1-n1c(-c2ccncc2)n[nH]c1=S	-15%	-2%	-3%	14µM*	-1%	10%
CCOC(=O)c1cccc(NC(=O)c2cc3cc4ccc(C)cc4nc3o2)c1	.	3%	1%	7%	.	.
SMILES	AmpC no deterg	Sm TGR block	AmpC inh detg	TbPYK inhibitor	SARS PLpro yeast	RE007 growth inh
CCCc1nc([N+](=O)[O-])c(S(=O)(=O)c2ccccc2)n1CC(C)C	0%	0.89µM*	2%	-4%	?	3%
Cn1c(Cc2c[nH]c3ccccc23)n[nH]c1=S	-13%	-18%	1%	18µM*	0%	1%
CCOC(=O)C1(C)C=C(Nc2ccc(C(=O)O)cc2)C(=O)N1c1ccc(C(=O)O)cc1 (stereo not given)	.	-9%	4%	5%	.	.
O=C(CN1CCN(C2CCCCC2)CC1)c1ccc2cc[nH]c2c1	-4%	32µM*	-13%	0%	-4%	-2%
O=C(CCCN1C(=O)/C(=C/c2ccco2)SC1=S)Nc1cccc(C(=O)O)c1	-24%	-6%	3%	-14%	-1%	2%
CN(C)C(CNC(=O)c1cc(-c2ccco2)nc2ccccc12)c1ccccc1 (stereo not given)	-19%	.	.	-30%	10µM*	3%
CCOC(=O)CNc1ncnc2c1nnn2C	.	10%	1%	-6%	.	.
NC(=O)OC[C@@H]1[C@H](NC(=O)/C(=N/OCC(=O)O)c2csc(N)n2)C(=O)N1S(=O)(=O)O	.	.	.	1%	.	.
Cc1ccc(NC(=O)C(NS(=O)(=O)c2ccc3c(c2)CCC(=O)N3)c2ccccc2)cc1C (stereo not given)	.	-20%	-8%	0%	.	.
CCc1ccc(-n2c(N3CCN(c4ccc(F)cc4)CC3)nc3ccccc3c2=O)cc1	.	5%	0%	4%	.	.
CCOc1ccc(NC(=O)Nc2c[nH]c(=O)[nH]c2=O)cc1	.	7%	8%	0%	.	.
O=C(Nc1cccc(F)c1)C1CCN(S(=O)(=O)c2cccc3nsnc23)CC1	.	4%	-4%	-7%	.	.
CC(c1ncncc1F)[C@](O)(Cn1cncn1)c1ccc(F)cc1F (stereo not given in full)	.	.	.	4%	.	.
O=C(Oc1cc(=O)oc2c1c(=O)n1c3c(cccc23)CC1)c1ccc(F)cc1	-10%	25µM*	?	12%	1%	2%
CCCN(CC(=O)Nc1cccc(Br)c1)CC(=O)Nc1ccc(F)c(F)c1F	-5%	0%	-1%	0%	-22%	5%
COc1ccc2[nH]c3c(=O)n(CCCN4CCOCC4)cnc3c2c1	-13%	-1%	-6%	2%	0%	0%
